TDP1 cell noCPT – qHTS for Inhibitors of human tyrosyl-DNA phosphodiesterase 1 (TDP1): qHTS in cells in absence of CPT. Potency, µM (highest dose often 46.2 µM), hits mostly inhibitors. AID 686978, 2013. DT40 Tdp1-/- hTDP1 cells, no CPT, ATP luminescence, 48 h. 420,000 tested, 15% active; note: nearly all actives have a fitted effect of over 55% in size
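Chicken DT40 Tdp1-/- cells stably complemented with human TDP1 were seeded at 400 cells/well with DMSO in place of 20 nM camptothecin. After compound pinning, cells grew at least 48 hr at 37 °C; viability read by CellTiter-Glo luminescence.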
IL1B secr inh – inflammasome signaling inhibition, IL-1 beta readout. 360,000 tested, 4.7% active. activity change, % at 57.5 µM. THP-1 LPS/ATP IL-1B secretion, AlphaLISA, 16 h; active compounds read low; in the data active = activity change below about -50%; inconclusive = mostly about -30% to -49%
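Secreted IL-1B measured by AlphaLISA bead assay after 16 h compound exposure of THP-1 cells; compounds (final up to 57.5 uM) added 1 h before LPS (250 ng/mL) and ATP (1.25 mM) stimulation; lower signal means less secretion.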
D3 antag – antagonists of human D3 dopamine receptor; P35462; D3R cells, DiscoveRx beta-arrestin luminescence, antagonist mode; active compounds read low; max response, negative = inhibition, %; 360,000 tested, 2.5% active; in the data active = max response below about -50%; inconclusive = no clear call, values can overlap the other calls
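Cells expressing the human receptor were seeded at 1500 cells/well, incubated overnight at 37 degrees C in 5% CO2, then exposed to library compounds with dopamine controls for 90 minutes at 37 degrees C before luminescent detection.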
ClpP mod – qHTS Assay for Activators of ClpP; 340,000 tested, 1.9% active; purified B. subtilis ClpP, FRET peptide cleavage, 20 min; Potency, µM (doses to about 57.5 µM); active = well fitted falling curve with a large enough effect; inconclusive = small, poorly fitted or top-dose-only effect; inactive = no such curve, though single readings can be large or run the other way; note: the source files actives as falling curves though it sought activators and does not explain the sign; nearly all actives have a fitted effect of over 65% in size
Target sequence (P80244 whole entry, looked up): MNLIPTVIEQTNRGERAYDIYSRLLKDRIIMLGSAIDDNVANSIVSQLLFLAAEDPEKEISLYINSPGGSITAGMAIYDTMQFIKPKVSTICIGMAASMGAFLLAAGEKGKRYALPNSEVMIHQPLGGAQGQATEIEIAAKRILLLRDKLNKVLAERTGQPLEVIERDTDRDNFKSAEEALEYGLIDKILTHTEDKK
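ClpP 10 microg/mL final, pH 8 Tris/KCl buffer with BSA, glycerol, Tween-20; compound pinned in; FRET-FV substrate; RT 20 min; Ex320/Em430; ΔFRET vs ADEP 5.8 microM, DMSO, no enzyme.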
D3 ag – activates the human D3 dopamine receptor; max activation, %; AID 652048; 410,000 tested, 0.58% active; D3R DiscoveRx beta-arrestin cells, luminescence, 90 min; in the data active = max activation above about 30%
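Cells at 1500/well, incubated overnight, then treated with pinned compounds (dopamine as control) for 90 min at 37 degrees C. DiscoveRx reagent added for 30 - 60 minutes at room temperature; luminescence read.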
DT40 TDP1 CPT – growth inhibition of DT40 Tdp1-/-;hTDP1 cells with camptothecin (screen for TDP1 inhibitors) | chicken DT40 Tdp1-/-;hTDP1 cells + 20 nM CPT, ATP luminescence, 48 h | Potency, µM (titrated, usually from 46.2 µM), hits mostly inhibitors | 420,000 tested, 12% active; note: nearly all actives have a fitted effect of over 55% in size
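Chicken DT40 Tdp1-/- cells complemented with human TDP1, 400 cells/well, exposed to compounds plus 20 nM camptothecin for at least 48 h at 37 C; viability read as ATP content by CellTiter-Glo luminescence.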
Numbers stand for hits; 0 = inactive; ? = inconclusive; - = no result given; ! = not active in a repeat; [ ] = remark or other dose. A selection: hits, their analogues and other compounds. The true share with any hit is near 21%. Unless noted, calls come from the whole dose curve; as a rule, active = well fitted inhibition curve with a large enough effect; inconclusive = small, poorly fitted or top-dose-only effect; inactive = flat fitted curve, though single readings scatter.

SMILES | TDP1 cell noCPT | IL1B secr inh | D3 antag | ClpP mod | D3 ag | DT40 TDP1 CPT
COc1ccc(CN2C(=O)NC(=O)/C(=C\c3ccco3)C2=O)cc1 | ? | 0 | 0 | - | 0 | ?
Cc1ccc(O)c([C@H](CCN(C(C)C)C(C)C)c2ccccc2)c1 | ? | 0 | 0 | 0 | 0 | 20.6µM!
Cc1ccc(-n2c(=O)[nH]c3ccc(Br)cc3c2=O)cc1 | 0 | - | - | 0 | 0 | 0
NC(=S)c1cn(C2OC(CO)C(O)C2O)c2ncnc(N)c12 (stereo unspecified) | 0.16µM | -100 | 0 | 0 | 0 | 0.13µM
COc1ccc(-c2cc(=NCCC(=O)O)c3cc(C)ccc3o2)cc1 | 0 | -58 | 0 | 0 | 0 | 0
COc1cc(CN2CCCC(C(=O)c3sccc3C)C2)cc(Cl)c1O (stereo unspecified) | ? | 0 | -51 | - | 0 | 0
CC1CC(Cl)CCC1C(=O)OC(C)(C)C (stereo unspecified) | 0 | - | - | - | - | 0
O=P(OC1CCCCC1)(OC1CCCCC1)C(O)c1ccc(Cl)cc1Cl (stereo unspecified) | 20.6µM | ? | 0 | 0 | 0 | 16.4µM
C=CCN1C(=O)/C(=C/c2cccs2)C(=O)NC1=S | 15µM | -104 | 0 | 0 | 0 | 16µM
COc1ccc(-n2c(SC)nc3ccccc3c2=O)cc1 | 18.4µM | 0 | 0 | 0 | 0 | 14.6µM
CCOC(=O)C1C(=O)NC2(C)CC1c1cc(OC)ccc1O2 (stereo unspecified) | 0 | 0 | 0 | 0 | 0 | 0
O=C(O)c1cc[c]([Hg][Cl])cc1 | 0.92µM | -101.1 | -64.7 | 0 | 0 | 0.651µM
COc1ccccc1/C=C1\C(=O)NC(=S)N(c2ccccc2)C1=O | 0 | 0 | 0 | 0 | 0 | 0
CC(C)CCOP(=O)(c1ccc(N(C)C)cc1)C(O)c1c(Cl)cccc1Cl (stereo unspecified) | 16.4µM | 0 | 0 | 0 | 0 | ?
O=c1c2ccccc2nc(C[n+]2ccccc2)n1-c1cccc(C(F)(F)F)c1 | 0 | 0 | 0 | - | 0 | 0
CC(=O)[C@@]1(O)CC[C@H]2[C@@H]3CCC4=CC(=O)CC[C@]4(C)C3(F)[C@@H](O)C[C@@]21C (stereo partly specified) | 0 | - | - | - | 0 | 0
CCOC(=O)[C@]12Cc3cc(C)ccc3[C@H]1N(Cc1ccccc1)C(=O)c1ccccc12 | 15µM | 0 | 0 | 0 | 0 | 10µM
CCCC12CN3CC(C)(CN(C1)C3c1c(C)[nH]c(=O)[nH]c1=O)C2=O (stereo unspecified) | 0 | - | - | 0 | 0 | 0
c1coc(CNCCc2c[nH]c3ccccc23)c1 | 0 | 0 | 0 | - | 0 | 0
Cc1cc(=O)oc2c1c(C)nn2-c1nn[nH]n1 | ? | 0 | 0 | 0 | 0 | 21µM
C[C@H]1CCC/C=C/[C@@H]2C[C@H](O)C[C@H]2[C@H](O)/C=C/C(=O)O1 | 0.65µM | -53 | 0 | 0 | 0 | 0.58µM
CC(C)[C@H](NC(=O)[C@H](CCC(=O)O)NC(=O)[C@H](Cc1ccccc1)NC(=O)[C@H](C)NC(=O)[C@@H](N)Cc1ccc(O)cc1)C(=O)N[C@H](C(=O)NCC(N)=O)C(C)C | 0[4.12 µM] | - | - | - | - | ?
O=C1CN=C(c2ccccc2Cl)c2cc(Br)ccc2N1 | ? | 0 | 0 | - | 0 | 0
